In PubChem BioAssay AID1159580 (chemical genetic matrix, 2015):
About 2,000 (36%) of roughly 5,500 compounds were called active. Inconclusive results (about 18%) are left out. No stated cut-off is given here; in the data, active means normalized growth mostly below about 0.91 (no sharp cut-off); inconclusive means no clear call, values can overlap the other calls; inactive means mostly above about 0.92. This is one part of the list.

Assay: chemical genetic growth profiling, strain panel (AID 1159580);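 further: tested at 20 µM; growth read once vehicle control cultures reached saturation at 30 °C; 1 = growth at the plate median or of vehicle wells; lower values mean less growth of the strain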
Settings: S. cerevisiae deletion strains, growth OD
[1] = locus YAL021C, strain ccr4, hits give low values
[2] = locus YAL026C, strain drs2, hits give low values
[3] = locus YAL030W, strain snc1, hits give low values
[4] = locus YBL061C, strain skt5, hits give low values
[5] = locus YBR009C, strain hhf1, hits give low values
[6] = locus YBR023C, strain chs3, hits give low values
[7] = locus YBR171W, strain sec66, hits give low values
[8] = locus YBR231C, strain swc5, hits give low values
[9] = locus YBR279W, strain paf1, hits give low values
[10] = locus YCL011C, strain gbp2, hits give low values
[11] = locus YCL016C, strain dcc1, hits give low values
[12] = locus YCL061C, strain MRC1, hits give low values
[13] = locus YCL069W, strain vba3, hits give low values
[14] = locus YCR088W, strain abp1, hits give low values
[15] = locus YDL005C, strain med2, hits give low values
[16] = locus YDL040C, strain nat1, hits give low values
[17] = locus YDR001C, strain nth1, hits give low values
[18] = locus YDR069C, strain doa4, hits give low values
[19] = locus YDR137W, strain rgp1, hits give low values
[20] = locus YDR159W, strain sac3, hits give low values
[21] = locus YDR297W, strain sur2, hits give low values
[22] = locus YDR334W, strain swr1, hits give low values
[23] = locus YDR335W, strain msn5, hits give low values
[24] = locus YDR392W, strain spt3, hits give low values
[25] = locus YEL003W, strain gim4, hits give low values
[26] = locus YEL037C, strain rad23, hits give low values
[27] = locus YEL061C, strain CIN8 (second series), hits give low values
[28] = locus YER002W, strain NOP16, hits give low values
[29] = locus YER015W, strain faa2, hits give low values
[30] = locus YER016W, strain bim1, hits give low values
[31] = locus YER111C, strain swi4, hits give low values
[32] = locus YER155C, strain BEM2 (second series), hits give low values
[33] = locus YFR010W, strain ubp6, hits give low values
[34] = locus YGL167C, strain pmr1, hits give low values
[35] = locus YGL173C, strain kem1, hits give low values
[36] = locus YGL227W, strain vid30, hits give low values
[37] = locus YGL240W, strain doc1, hits give low values
[38] = locus YGL253W, strain hxk2, hits give low values
[39] = locus YHR013C, strain ard1, hits give low values
[40] = locus YHR027C, strain rpn1, hits give low values
[41] = locus YHR030C, strain SLT2, hits give low values
[42] = locus YHR079C, strain IRE1, hits give low values
[43] = locus YHR142W, strain chs7, hits give low values
[44] = locus YJL092W, strain hpr5, hits give low values
[45] = locus YJL095W, strain BCK1 (second series), hits give low values
[46] = locus YJL095W, strain BCK1, hits give low values
[47] = locus YJL115W, strain asf1, hits give low values
[48] = locus YJL129C, strain trk1, hits give low values
[49] = locus YJL154C, strain vps35, hits give low values
[50] = locus YJL164C, strain tpk1, hits give low values
[51] = locus YJL166W, strain qcr8, hits give low values
[52] = locus YJL187C, strain SWE1, hits give low values
[53] = locus YJR066W, strain TOR1, hits give low values
[54] = locus YKL160W, strain elf1, hits give low values
[55] = locus YKR026C, strain gcn3, hits give low values
[56] = locus YKR091W, strain srl3, hits give low values
[57] = locus YLL001W, strain dnm1, hits give low values
[58] = locus YLL026W, hits give low values
[59] = locus YLL041C, strain sdh2, hits give low values
[60] = locus YLR027C, strain aat2, hits give low values
[61] = locus YLR113W, strain HOG1, hits give low values
[62] = locus YLR221C, strain rsa3, hits give low values
[63] = locus YLR258W, strain gsy2, hits give low values
[64] = locus YLR262C, strain YPT6 (second series), hits give low values
[65] = locus YLR320W, strain mms22, hits give low values
[66] = locus YLR342W, strain FKS1, hits give low values
[67] = locus YLR357W, strain rsc2, hits give low values
[68] = locus YLR370C, strain arc18, hits give low values
[69] = locus YLR384C, strain iki3, hits give low values
[70] = locus YML120C, strain ndi1, hits give low values
[71] = locus YMR058W, strain fet3, hits give low values
[72] = locus YMR125W, strain sto1, hits give low values
[73] = locus YMR129W, hits give low values
[74] = locus YMR205C, strain PFK2, hits give low values
[75] = locus YMR231W, strain pep5, hits give low values
[76] = locus YNL071W, strain lat1, hits give low values
[77] = locus YNL175C, strain NOP13, hits give low values
[78] = locus YNL183C, strain NPR1, hits give low values
[79] = locus YNL197C, strain WHI3, hits give low values
[80] = locus YNL209W, strain ssb2, hits give low values
[81] = locus YNL224C, strain SQS1, hits give low values
[82] = locus YNL248C, strain rpa49, hits give low values
[83] = locus YNL322C, strain KRE1 (second series), hits give low values
[84] = locus YNR049C, strain mso1, hits give low values
[85] = locus YOR001W, strain rrp6, hits give low values
[86] = locus YOR070C, strain gyp1, hits give low values
[87] = locus YOR080W, strain dia2, hits give low values
[88] = locus YOR083W, strain WHI5 (second series), hits give low values
[89] = locus YOR083W, strain WHI5, hits give low values
[90] = locus YOR106W, strain vam3, hits give low values
[91] = locus YOR231W, strain MKK1, hits give low values
[92] = locus YOR265W, strain rbl2, hits give low values
[93] = locus YOR270C, strain vph1, hits give low values
[94] = locus YOR290C, strain snf2, hits give low values
[95] = locus YPL051W, strain arl3, hits give low values
[96] = locus YPL078C, strain atp4, hits give low values
[97] = locus YPL106C, strain sse1, hits give low values
[98] = locus YPL240C, strain hsp82, hits give low values
[99] = locus YPL256C, strain CLN2, hits give low values
[100] = locus YAL040C, strain CLN3, hits give low values
[101] = locus YCL061C, strain MRC1 (second series), hits give low values
[102] = locus YDR363W, strain ESC2, hits give low values

Measured: normalized growth

O=[N+]([O-])c1cccc2c(Br)[nH]nc12
inactive: [1] 0.955 | [2] 0.993 | [3] 0.984 | [4] 0.982 | [5] 1.01 | [6] 0.992 | [7] 0.972 | [8] 0.997 | [9] 0.992 | [10] 0.976 | [11] 0.996 | [12] 0.983 | [13] 0.972 | [14] 0.986 | [15] 0.977 | [16] 0.99 | [17] 0.984 | [18] 0.965 | [19] 0.942 | locus YDR150W, strain NUM1, hits give low values 0.961 | [20] 1.07 | locus YDR195W, strain ref2 1.09 | [21] 0.977 | [22] 0.956 | [23] 0.975 | [24] 0.852 | [25] 0.978 | [26] 0.99 | [27] 0.987 | [28] 0.975 | [29] 0.973 | [30] 0.998 | [31] 0.998 | [32] 0.948 | [33] 0.972 | [34] 0.99 | [35] 0.983 | [36] 0.993 | [37] 0.996 | [38] 0.988 | [39] 1.03 | [40] 0.974 | [41] 0.933 | [42] 0.937 | [43] 0.901 | [44] 0.969 | [45] 0.977 | [46] 0.911 | [47] 0.985 | [48] 0.988 | [49] 0.983 | [50] 0.932 | [51] 0.952 | [52] 0.98 | [53] 0.882 | [54] 0.916 | [55] 0.988 | [56] 0.976 | [57] 0.977 | [58] 0.98 | [59] 0.976 | [60] 0.972 | [61] 1.04 | [62] 0.937 | [63] 0.994 | [64] 0.986 | [65] 0.99 | [66] 0.987 | [67] 1.02 | [68] 0.986 | [69] 0.987 | [70] 0.94 | [71] 0.942 | [72] 1.01 | [73] 0.99 | [74] 1.05 | [75] 0.994 | [76] 0.982 | [77] 0.972 | [78] 0.873 | [79] 1.01 | [80] 0.973 | [81] 0.982 | [83] 0.994 | [84] 0.977 | [85] 0.928 | [86] 0.984 | [87] 0.987 | [88] 0.991 | [91] 0.929 | [92] 0.982 | [93] 0.804 | [94] 0.919 | [97] 0.979 | [98] 0.979 | [99] 0.97
active: [82] 0.871 | [89] 0.881 | [90] 0.863 | [95] 0.899 | [96] 0.874

O=[N+]([O-])c1cccc2cn[nH]c12
inactive: [1] 1.01 | [2] 1 | [3] 1 | [100] 0.985 | [4] 0.996 | [5] 1 | [6] 0.991 | [7] 0.981 | [8] 0.982 | [9] 1 | [10] 0.983 | [11] 0.989 | [101] 1 | [12] 0.997 | [13] 0.986 | [14] 0.98 | [15] 0.997 | [16] 1 | [17] 0.99 | [18] 0.982 | [19] 0.996 | [20] 0.991 | locus YDR195W, strain ref2 1.02 | [21] 0.988 | [22] 0.997 | [23] 0.986 | [102] 1.01 | [24] 1.02 | [25] 1 | [26] 1 | [27] 0.979 | [28] 0.987 | [29] 0.994 | [30] 1 | [31] 0.989 | [32] 1.01 | [33] 0.988 | [34] 0.998 | [35] 1.01 | [36] 1.01 | [37] 1.01 | [38] 0.99 | locus YGR229C, strain SMI1, hits give low values 0.999 | [39] 1.05 | [40] 0.994 | [41] 1.03 | [42] 1.03 | [43] 0.995 | [44] 0.989 | [45] 1 | [46] 1.03 | [47] 0.984 | [48] 1 | [49] 0.981 | [50] 0.988 | [51] 0.992 | [52] 0.999 | [53] 0.947 | locus YJR075W, strain HOC1, hits give low values 1.01 | [54] 0.958 | [55] 1 | [56] 0.988 | [57] 0.999 | [58] 0.98 | [59] 0.985 | [60] 1 | [61] 1 | [62] 0.995 | [63] 0.983 | [64] 1.01 | [65] 1 | [66] 1.01 | [67] 0.993 | [68] 0.994 | [69] 0.996 | [70] 0.991 | [71] 0.982 | [72] 0.967 | [73] 0.993 | [74] 0.991 | [75] 1 | [76] 1.01 | locus YNL128W, strain TEP1, hits give low values 0.998 | [77] 0.999 | [78] 0.951 | [79] 0.992 | [80] 0.972 | [81] 1 | [82] 0.965 | [83] 0.993 | [84] 1 | [85] 1 | [86] 0.992 | [87] 1.01 | [88] 1 | [89] 0.965 | [90] 0.981 | [91] 1.01 | [92] 0.996 | [93] 0.992 | [94] 0.986 | [95] 0.972 | [96] 0.995 | [97] 0.957 | [98] 0.992 | [99] 0.997

NS(=O)(=O)c1cccc2c1c([N+](=O)[O-])cc1nc(O)c(O)nc12
inactive: locus YAL013W, strain DEP1, hits give low values 1 | [100] 1.08 | [101] 0.998 | [102] 1.01 | [28] 0.999 | locus YGR078C, strain PAC10, hits give low values 0.995 | locus YMR307W, strain GAS1, hits give low values 0.997 | [77] 0.989 | [79] 1.01 | [81] 1 | locus YNL322C, strain KRE1, hits give low values 0.998 | [88] 1.01 | locus YPL055C, strain LGE1, hits give low values 1
